A selection: hits, their analogues and other compounds. The true share with any hit is near 7.3%.
FLuc counter: inhibits or activates purified firefly luciferase, miR-21 counter-screen; AID 588342; Potency, µM (highest dose often 57.5 µM), for the others: at the highest dose activity change, negative = inhibition, hits mostly inhibitors; 360,000 compounds, 6.9% hits; purified FLuc, Km substrates, luminescence inhibition; P08659;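 further: plate controls were vehicle for no effect and reference inhibitor for full effect; nearly all actives have a fitted effect of over 55% in size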
Target sequence (P08659 whole entry, looked up): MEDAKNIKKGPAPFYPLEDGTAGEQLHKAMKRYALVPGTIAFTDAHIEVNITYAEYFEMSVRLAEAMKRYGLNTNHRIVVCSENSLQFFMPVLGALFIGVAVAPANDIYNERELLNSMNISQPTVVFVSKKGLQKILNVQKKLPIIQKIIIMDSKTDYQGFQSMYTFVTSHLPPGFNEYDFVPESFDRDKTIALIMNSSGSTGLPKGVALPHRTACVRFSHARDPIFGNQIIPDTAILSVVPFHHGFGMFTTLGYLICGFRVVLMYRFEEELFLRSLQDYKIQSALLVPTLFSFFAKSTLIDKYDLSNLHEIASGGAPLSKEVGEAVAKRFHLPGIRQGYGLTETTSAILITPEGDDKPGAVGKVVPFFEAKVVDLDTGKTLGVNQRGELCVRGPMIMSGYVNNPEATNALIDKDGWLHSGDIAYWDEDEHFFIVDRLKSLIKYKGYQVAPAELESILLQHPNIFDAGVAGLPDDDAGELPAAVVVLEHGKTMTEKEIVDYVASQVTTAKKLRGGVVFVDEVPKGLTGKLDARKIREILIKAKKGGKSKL
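Purified P. pyralis luciferase, 10 nM final, with Km-level 10 uM D-luciferin and 10 uM ATP in 50 mM Tris acetate pH 7.5, 10 mM Mg acetate, 0.01% Tween-20, 0.05% BSA; 6-point qHTS titration about 60 µM downward; luminescence read.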
SMN2 splice enh: SMN2 splice variant enhancement; 210,000 compounds, 2.8% hits; HEK293 SMN2-luciferase splicing reporter, luminescence, 30-36 h; Potency, µM (titrated, usually from 46.1 µM), without a hit: top-dose activity change, positive = activation, most hits filed as activators; AID 1458; further: % of control where 0% means no effect; nearly all actives have a fitted effect of over 55% in size
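HEK293 cells carry an SMN2 minigene-luciferase reporter in which exon 7 inclusion puts luciferase in frame. Cells were seeded at 2000 cells/well, attached for 10-12 hours, then exposed to compounds for 30-36 hours at 37C before ONE-Glo luminescence.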
Rab9 promoter act: activators of Rab9 promoter. Huh7 Rab9 promoter-luciferase reporter, luminescence, 24 h. Potency, µM (top dose mostly 9.22 µM), for inactives: at the top dose activation, negative = inhibition, actives largely listed as activators. 320,000 compounds, 2.8% hits; further: % of control where 0% means no effect; nearly all actives have a fitted effect of over 60% in size
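Cell-based reporter: Huh7 stable for Rab9 promoter-driven luciferase, plated in reduced-serum medium with 10% FBS at 1500 cells/well, compound-treated 24 h at 37 °C, luminescence read after 10 min reagent.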
ELG1 genotoxic: genotoxicity induction in ELG1-luciferase HEK293T cells; HEK293T ELG1-luciferase reporter, luminescence, 16 h; Potency, µM (titrated, usually from 46 µM), for inactives: at the highest dose activity change, positive = activation, usual class: activators; 330,000 compounds, 1.3% hits; further: % of control where 0% means no effect; nearly all actives have a fitted effect of over 60% in size
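Reporter readout depends on ELG1 protein level, which increases with genetic stress. After 16 hr compound exposure at 37 °C, luciferase activity was quantified using ONE-Glo.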
KinaseGlo FLuc: blocks Kinase-Glo luciferase, a counter-screen artifact | Q27757 | Kinase-Glo luciferase, ATP luminescence, 8 min | Potency, µM (top dose mostly 38.3 µM), inactives show top-dose activity change, negative = inhibition, hits mostly inhibitors | 200,000 compounds, 0.28% hits | AID 1379; further: on the % scale 0 is the no-effect control and ±100 the full control effect; nearly all actives have a fitted effect of over 60% in size
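Inhibition of Kinase-Glo luciferase light generation was assessed at 10 uM ATP in pH 7.2 imidazole buffer, with luminescence measured after eight minutes at ambient temperature.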
NPC1 prom act: activators of NPC1 promoter; Huh7 NPC1 promoter luciferase reporter, 24 h; Potency, µM (highest dose often 9.22 µM), for the others: at the highest dose activation, most hits filed as activators; 320,000 compounds, 2.4% hits; AID 485313; further: % of control where 0% means no effect; nearly all actives have a fitted effect of over 60% in size
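In 1536-well qHTS, Huh7 cells harboring an NPC1 promoter–luciferase construct received compound for 24 h; activation was quantified by luminescence following luciferase reagent addition.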
Numbers without * were called inactive; ? = inconclusive; . = no result shown; [ ] = remark or other dose. The call rests on the fitted dose curve; in most records, active means well fitted curve in the direction sought with a large enough effect; inconclusive means small, poorly fitted or top-dose-only effect, or another doubt; inactive means no such curve, though single readings can be large; an effect the other way counts as inactive or inconclusive. Potency means the concentration at half of the fitted maximal effect.

SMILES	FLuc counter	SMN2 splice enh	Rab9 promoter act	ELG1 genotoxic	KinaseGlo FLuc	NPC1 prom act
C[C@H](CCC(=O)O)[C@H]1CC[C@H]2[C@H]3C(C[C@H](O)[C@]12C)[C@@]1(C)CC[C@@H](O)C[C@H]1C[C@H]3O (some centres undefined)	.	-10%	.	.	0%	.
CCCS(=O)(=O)c1cnc(C2COc3ccccc3O2)nc1N (centres undefined)	0.12µM*	.	-32%	?	.	-23%
COc1ccc(Cl)cc1C(=O)Nc1ccc2c(c1)OCO2	24µM*	15%	?	?	-11%	?
CCOC(=O)C1CCCCN1Cc1cccc(OCc2ccccc2)c1 (centres undefined)	4%	.	0%	-1%	.	-4%
CCOc1cccc(/C=N/NC(=O)c2cc(-c3cccn3C)n[nH]2)c1O	15µM*	.	-52%	?	-3%	-35%
CCOc1ccc(NS(=O)(=O)c2ccc3[nH]cc(C(=O)N(CC)CC)c(=O)c3c2)cc1	2.7µM*	3.5µM*	0.4µM*	?	0%	0.45µM*
CC(=O)c1ccc(OCC(O)Cn2nnc3ccccc32)cc1 (centres undefined)	-14%	-11%	27%	2%	-2%	20%
COc1cc(/C=N/N2C(=O)c3ccccc3C2=O)ccc1O	12µM*	15%	-2%	0%	-9%	-1%
O=C(Nc1ccc(NC(=O)c2ccco2)nc1)c1cccnc1	11µM*	11µM*	2µM*	?	-1%	2.2µM*
COc1ccc(NC(=O)c2ccc(NC(=O)c3cccs3)cc2)cc1	-3%	.	-1%	21µM*	.	-1%
O=C(Nc1ccc(-c2noc(CCc3ccccc3)n2)cc1)c1ccco1	4.3µM*	2.8µM*	1.1µM*	?	-13%	1.3µM*
CC1CCc2c(sc(NC(=O)C3CCCO3)c2C#N)C1 (centres undefined)	11µM*	11µM*	3.2µM*	?	2%	3.5µM*
Cc1cnc(C(=O)Nc2ccc(N3CCOCC3)cc2)cn1	?	?	?	?	-2%	25%
COc1ccccc1CNc1cc(C)nc2nc(-c3ccc(C)cc3)nn12	6µM*	.	.	.	.	.
COc1ccc(CC(=O)O/N=C(\N)c2ccccn2)cc1	12µM*	.	18%	?	.	10%
Cc1cc(C)c2sc(NC(=O)c3ccc([N+](=O)[O-])o3)nc2c1	13µM*	.	10%	1%	.	0%
O=C(Cc1ccc2c(c1)OCCO2)N/N=C/c1ccco1	0%	.	-2%	2%	.	-3%
CCC(OC(=O)C1=Cc2ccccc2OC1)C(=O)NCc1ccco1 (centres undefined)	5%	.	-2%	-6%	-1%	-5%
NS(=O)(=O)OCC1CCCCC1	3%	.	0%	-3%	.	-1%
NS(=O)(=O)c1cccc(NC(=O)c2cccc(S(=O)(=O)N3CCCCCC3)c2)c1	.	.	.	-4%	.	.
COc1cc(C(=O)Nc2ccc(S(=O)(=O)Nc3cnc4ccccc4n3)cc2)cc(OC)c1OC	2%	.	0%	?	.	-3%
CCc1ccc(NC(=O)NC2CCCCCCC2)cc1	3.8µM*	.	1.1µM*	?	.	0.71µM*
Nc1cc(=O)[nH]c(SCc2cccc3ccccc23)n1	1%	.	-5%	0%	.	-4%
CC1=C(/C=C/C(C)=C/C=C/C(C)=C/C(=O)O)C(C)(C)CCC1	-6%	-20%	-11%[46.1 µM]	4%	-3%	7%[46.1 µM]
COc1cccc(COC(=O)c2ccc(-c3nnn(Cc4ccccc4)n3)cc2)c1	-6%	7%	.	.	.	.
SMILES	FLuc counter	SMN2 splice enh	Rab9 promoter act	ELG1 genotoxic	KinaseGlo FLuc	NPC1 prom act
O=C(Nc1ccc(C(F)(F)F)cc1)c1ccc2nc[nH]c2c1	?	-1%	19%	-3%	1%	18%
Cc1cc(NC(=O)CSc2nc3c(cc2C#N)CCCC3)no1	?	4µM*	1.6µM*	?	0%	2.5µM*
O=C(OCC1CCCO1)c1ccc2c(c1)N(Cc1ccccc1)C(=O)c1ccccc1S2(=O)=O (centres undefined)	-9%	.	.	.	.	.
CCCN(CCC)S(=O)(=O)c1cccc(C(=O)Nc2ccc3c(c2)OCO3)c1	-11%	-9%	-4%	-11%	4%	-1%
Cc1ccc(OC(=O)c2cccc(S(=O)(=O)N3CCCC3)c2)c(-n2nc3ccccc3n2)c1	?	11µM*	4µM*	?	0%	3.5µM*
CC(=O)Nc1ccc2c(c1)OCO2	-2%	6%	1%	-1%	1%	-3%
CC[C@]12CCCN3CCc4c(n(c5ccccc45)C(=O)C1)[C@@H]32	-2%	.	-14%	4%	.	-19%
N#Cc1ccccc1NC(=O)CSc1nnc(-c2ccccc2)n1-c1ccccc1	1%	-20%	2%	-29%	-2%	4%
O=C(O)/C=C/c1cn(-c2ccccc2)nc1-c1cc2ccccc2oc1=O	-6%	.	2%	-1%	.	-1%
O=C(OCc1nc2ccccc2s1)c1cnccn1	11µM*	-4%	4%	?	-7%	-2%
CCCCNS(=O)(=O)c1ccc(NC(=O)C2CCCO2)cc1 (centres undefined)	0%	-34%	-1%	-3%	-2%	-1%
COc1cccc(-c2ccc3c(N)c(C(=O)c4ccc(Br)cc4)sc3n2)c1	-4%	-8%	.	.	.	.
CC1Cc2ccccc2N1S(=O)(=O)c1cnc(Cl)c(Br)c1 (centres undefined)	1%	.	-1%	-3%	.	-4%
COc1ccc(OC)c(NC(=O)C(=S)NC2CCCCC2)c1	?	-15%	1%	1%	3%	-2%
COc1ccccc1/C=C/c1nc(C#N)c(N(C)C)o1	7.6µM*	10µM*	?	21µM*	.	?
CN(C(=O)CSc1ncnc2sccc12)C1CCS(=O)(=O)C1 (centres undefined)	4%	.	-2%	0%	.	-1%
CCN(CC)S(=O)(=O)c1cccc(C(=O)N/N=C/c2ccccc2OCC(=O)O)c1	27µM*	2%	-3%	-1%	4%	-4%
O=C(NN1C(=O)/C(=C/C=C/c2ccco2)SC1=S)c1ccncc1	21µM*	.	3%	0%	.	-3%
CC(C)c1ccc(C(=O)NNC(=O)C2CC=CCC2C(=O)O)cc1 (centres undefined)	17µM*	?	29%	11%	-5%	23%
Cc1ccc(-c2nc3ncccc3n2O)cc1	-14%	.	-5%	4%	.	4%
COc1ccc(C)cc1N(CC(=O)N1CCCCCC1)S(C)(=O)=O	-2%	.	6%	0%	.	-4%
O=C(Nc1ccc2oc(-c3ccccc3F)nc2c1)c1ccccc1F	4.8µM*	.	3.5µM*	16%	.	2.2µM*

Source: PubChem BioAssay (National Center for Advancing Translational Sciences (NCATS))
